Test results reported in PubChem BioAssay.
Calls of active or inactive are those of the source. Unless noted, the rule behind the calls is not given here.

What was measured:
[1] = test system: Wnt5a (protein binding on small-molecule microarray); assay: Wnt5a binders on small-molecule microarray, primary screen, biophysical, 635/667 nm fluorescence (AID 1142); settings: 635 nm fluorescence, higher = more signal;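 note: fluorescence read at 667 nm with signal to noise per printed feature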
[2] = cell viability in Huh7 cells, primary screen, cytotoxicity control for HCV replication inhibitor project, CellTiter-Glo luminescence, basal, 48 h (AID 1143); settings: Huh7 HCV replicon, higher = more signal, called active from +8 up or from −8 down;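 note: Huh7 hepatoma cells carrying a hepatitis C replication reporter with no stimulus; test concentration not given here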
[3] = P. aeruginosa biofilm formation inhibitors, primary screen, PAO1 strain, BacTiter-Glo luminescence, LB-PBS (AID 1144); settings: 12 h, higher = more signal
[4] = CREB reporter modulators without forskolin, primary screen, cell-based, PC12, CRE-LacZ reporter, unstimulated (AID 1145); settings: no forskolin, luminescence, 4.5 h, higher = more signal, called active from +8 up or from −8 down
[5] = CREB reporter modulators under forskolin, primary screen, cell-based, PC12, CRE-LacZ reporter, forskolin-stimulated (AID 1146); settings: luminescence, 4.5 h, higher = more signal, called active from +8 up or from −8 down;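 note: PC12 cells with 6xCRE LacZ reporter stimulated by forskolin 10 µM; beta-galactosidase reporter signal reflecting CREB driven transcription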
[6] = molecular target: Streptavidin (Streptomyces avidinii) (UniProt P22629); assay: streptavidin binders on small-molecule microarray, primary screen, artefact control for SMM compound annotation, biophysical, 635/667 nm fluorescence (AID 1147); settings: streptavidin binding, higher = more signal;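 note: signal reflects streptavidin binding to arrayed compounds as a control protein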
Streptavidin (Streptomyces avidinii), sequence (P22629 whole entry, looked up): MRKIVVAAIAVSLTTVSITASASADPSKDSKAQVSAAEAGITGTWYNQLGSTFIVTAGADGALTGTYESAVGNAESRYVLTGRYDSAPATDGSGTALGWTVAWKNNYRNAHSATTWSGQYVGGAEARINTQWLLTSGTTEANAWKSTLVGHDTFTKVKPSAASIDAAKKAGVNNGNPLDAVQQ

[7] = small-molecule binders of probe aInhba, primary screen, biochemical, small-molecule microarray, 635/667 nm fluorescence (AID 1148); settings: higher = more signal;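 note: score merges 667nm spot fluorescence with signal-to-noise for antibody binding to printed compounds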
Torsin-1A (Homo sapiens) [8] = molecular target: Torsin-1A (Homo sapiens) (UniProt O14656); assay: torsin A binders from cell lysate, primary screen, small-molecule microarray, wild-type, 635/667 nm (AID 1149); settings: COS7 hTOR1A-WT lysate, 635 nm fluorescence, higher = more signal
Torsin-1A (Homo sapiens), sequence (O14656 whole entry, looked up): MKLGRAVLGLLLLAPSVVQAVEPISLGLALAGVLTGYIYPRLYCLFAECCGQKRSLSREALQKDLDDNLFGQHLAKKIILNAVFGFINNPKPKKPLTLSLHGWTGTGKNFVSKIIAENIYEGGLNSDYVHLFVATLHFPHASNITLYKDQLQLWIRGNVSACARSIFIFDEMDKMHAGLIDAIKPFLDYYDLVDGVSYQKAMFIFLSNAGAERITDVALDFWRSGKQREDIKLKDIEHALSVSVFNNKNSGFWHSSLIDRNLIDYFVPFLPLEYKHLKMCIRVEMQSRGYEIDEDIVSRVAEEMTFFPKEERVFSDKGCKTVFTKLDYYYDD

Torsin-1A (Homo sapiens) [9] = molecular target: Torsin-1A (Homo sapiens) (UniProt O14656); assay: small-molecule binders of mutant TOR1A in lysate, primary screen, cell lysate, small-molecule microarray, COS7 lysate, 635/667 nm fluorescence (AID 1150); settings: COS7 hTOR1A mutant lysate, 635 nm fluorescence, higher = more signal;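 note: score pools 667 nm emission and signal to noise measuring lysate protein binding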
[10] = test system: Sonic hedgehog protein (Shh); assay: small-molecule binders of Shh protein, primary screen, biochemical, small-molecule microarray, 635/667 nm fluorescence (AID 1151); settings: small-molecule microarray binding, 635 nm fluorescence; higher = more signal;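 note: Shh protein binding to compounds spotted on small-molecule microarray slides; score combines spot fluorescence intensity with signal-to-noise across triplicate slides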
[11] = E. coli DRC41 culture turbidity changes, primary screen, E. coli filamentation inducer project, strain DRC41, OD650, 48 h (AID 1152);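 note: E. coli MC1000 strain DRC41 lacking acrAB efflux pump and sulA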; settings: E. coli DRC41 (acrAB sulA), higher = more signal, called active from +8 up or from −8 down
[12] = small-molecule binders of probe aLefty1, primary screen, biochemical, small-molecule microarray, 635/667 nm fluorescence (AID 1153); settings: higher = more signal;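 note: score merges spot fluorescence with signal-to-noise ratio from the scanned slide images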
[13] = PSAC antagonists in infected red cells, primary screen, cell-based, P. falciparum Indochina, OD700, 1 h (AID 1154); settings: P. falciparum Indochina infected RBC osmotic lysis, higher = more signal, called active from +8 up or from −8 down
[14] = PSAC antagonists in infected red cells, primary screen, cell-based, P. falciparum Indochina, OD700, 2 h (AID 1155);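 note: lysis reports solute entry through the parasite surface anion channel PSAC; channel blockers reduce lysis of infected cells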; settings: P. falciparum Indochina infected erythrocytes, osmotic lysis OD700; higher = more signal, called active from +8 up or from −8 down
[15] = osmotic lysis modulators in infected erythrocytes, primary screen, PSAC antagonist project, cell-based, P. falciparum Indochina, OD700, 3 h (AID 1156); settings: higher = more signal, called active from +8 up or from −8 down
[16] = PSAC antagonists in infected red cells, primary screen, cell-based, P. falciparum Indochina, OD700, 18 h (AID 1157); settings: P. falciparum Indochina infected erythrocytes, osmotic lysis OD700, 18 h; higher = more signal, called active from +8 up or from −8 down
[17] = modulators of S6 phosphorylation in cells, primary screen, cell-based, A549, cytoblot, luminescence, serum-stimulated (AID 1158); settings: A549 phospho-S6 cytoblot, 5 h, higher = more signal;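 note: serum-stimulated A549 lung adenocarcinoma cells; signal is phosphorylated S6 detected by cytoblot immunostaining with HRP secondary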
[18] = molecular target: NADPH oxidase 2 (Homo sapiens) (UniProt P04839); assay: NOX2-dependent H2O2 signal modulators, primary screen, NOX inhibitor project, cell-based, HEK293-NOX2, PMA-stimulated, Amplex Red fluorescence (AID 1159); settings: 45 min, higher = more signal, called active from +8 up or from −8 down; note: test concentration not given here
NADPH oxidase 2 (Homo sapiens), sequence (P04839 whole entry, looked up): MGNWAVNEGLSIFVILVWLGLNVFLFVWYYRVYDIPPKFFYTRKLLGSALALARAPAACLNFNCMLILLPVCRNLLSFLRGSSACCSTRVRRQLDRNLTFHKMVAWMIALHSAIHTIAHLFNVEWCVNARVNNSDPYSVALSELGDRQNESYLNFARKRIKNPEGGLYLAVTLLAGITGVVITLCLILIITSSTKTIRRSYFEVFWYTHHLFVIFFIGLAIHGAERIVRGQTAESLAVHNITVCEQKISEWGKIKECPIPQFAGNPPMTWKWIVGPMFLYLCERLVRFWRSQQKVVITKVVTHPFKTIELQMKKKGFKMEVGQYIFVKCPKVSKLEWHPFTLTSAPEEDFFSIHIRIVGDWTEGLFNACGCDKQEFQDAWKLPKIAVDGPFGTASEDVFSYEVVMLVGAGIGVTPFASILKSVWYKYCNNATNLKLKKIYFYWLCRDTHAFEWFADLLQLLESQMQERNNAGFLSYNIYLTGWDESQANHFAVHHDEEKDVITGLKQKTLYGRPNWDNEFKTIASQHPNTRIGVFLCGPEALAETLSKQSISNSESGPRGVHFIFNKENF

[19] = molecular target: NADPH oxidase 4 (Homo sapiens) (UniProt Q9NPH5); assay: NOX4-dependent H2O2 signal modulators, primary screen, NOX inhibitor project, cell-based, HEK293-NOX4, tetracycline-induced, Amplex Red fluorescence (AID 1160); settings: 45 min, higher = more signal, called active from +8 up or from −8 down
NADPH oxidase 4 (Homo sapiens), sequence (Q9NPH5 whole entry, looked up): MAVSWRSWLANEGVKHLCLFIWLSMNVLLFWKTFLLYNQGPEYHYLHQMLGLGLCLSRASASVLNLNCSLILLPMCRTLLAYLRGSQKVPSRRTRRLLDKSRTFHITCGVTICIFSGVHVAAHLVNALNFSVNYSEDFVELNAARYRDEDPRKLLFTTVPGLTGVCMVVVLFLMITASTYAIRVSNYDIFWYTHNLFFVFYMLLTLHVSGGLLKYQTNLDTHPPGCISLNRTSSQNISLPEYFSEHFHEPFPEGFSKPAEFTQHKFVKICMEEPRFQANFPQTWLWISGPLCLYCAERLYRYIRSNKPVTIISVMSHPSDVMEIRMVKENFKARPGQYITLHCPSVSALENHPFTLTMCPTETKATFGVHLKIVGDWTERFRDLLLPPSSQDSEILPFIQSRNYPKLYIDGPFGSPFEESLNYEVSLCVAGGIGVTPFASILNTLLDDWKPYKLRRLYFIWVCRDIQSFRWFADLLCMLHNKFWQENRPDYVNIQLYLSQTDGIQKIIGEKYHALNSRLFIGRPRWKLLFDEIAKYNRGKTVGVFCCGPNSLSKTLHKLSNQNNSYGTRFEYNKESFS

[20] = molecular target: NADPH oxidase 5 (Homo sapiens) (UniProt Q96PH1); assay: NOX5-dependent H2O2 signal modulators, primary screen, NOX inhibitor project, cell-based, HEK293-NOX5, Amplex Red fluorescence (AID 1161); settings: HEK293-NOX5, ionomycin, 45 min, higher = more signal
NADPH oxidase 5 (Homo sapiens), sequence (Q96PH1 whole entry, looked up): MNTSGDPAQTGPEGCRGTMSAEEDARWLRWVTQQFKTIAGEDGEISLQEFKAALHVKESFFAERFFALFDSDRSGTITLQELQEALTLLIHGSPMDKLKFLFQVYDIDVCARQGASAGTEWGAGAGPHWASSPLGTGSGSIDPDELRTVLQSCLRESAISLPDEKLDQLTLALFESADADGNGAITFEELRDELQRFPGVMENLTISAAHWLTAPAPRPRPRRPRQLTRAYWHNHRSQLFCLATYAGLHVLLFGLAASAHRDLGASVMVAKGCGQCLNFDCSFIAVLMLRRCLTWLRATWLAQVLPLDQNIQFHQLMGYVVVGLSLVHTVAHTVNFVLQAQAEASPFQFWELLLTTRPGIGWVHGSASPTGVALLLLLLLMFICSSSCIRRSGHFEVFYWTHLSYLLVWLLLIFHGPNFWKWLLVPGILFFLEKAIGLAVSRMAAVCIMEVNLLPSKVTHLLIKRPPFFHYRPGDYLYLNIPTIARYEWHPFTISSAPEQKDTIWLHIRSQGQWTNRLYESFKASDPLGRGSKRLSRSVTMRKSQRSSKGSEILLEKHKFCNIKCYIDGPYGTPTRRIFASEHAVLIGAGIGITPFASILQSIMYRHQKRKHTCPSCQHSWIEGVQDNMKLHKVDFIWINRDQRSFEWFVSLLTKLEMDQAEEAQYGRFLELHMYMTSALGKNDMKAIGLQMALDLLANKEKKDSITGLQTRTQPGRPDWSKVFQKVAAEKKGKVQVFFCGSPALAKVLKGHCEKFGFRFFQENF

| SMILES | composite z-score [1] | z-score [2] | z-score [3] | z-score [4] | z-score [5] | composite z-score [6] | composite z-score [7] | composite z-score (Torsin-1A (Homo sapiens) [8]) | composite z-score (Torsin-1A (Homo sapiens) [9]) | composite z-score [10] | z-score [11] | composite z-score [12] | z-score [13] | z-score [14] | z-score [15] | z-score [16] | z-score [17] | z-score [18] | z-score [19] | z-score [20] |
| --- | --- | --- | --- | --- | --- | --- | --- | --- | --- | --- | --- | --- | --- | --- | --- | --- | --- | --- | --- | --- |
| O=C1O[C@H](c2ccccc2)[C@H](c2ccccc2)N2[C@H]1[C@@H](C(=O)N1CCCCCCC1)[C@]1(C(=O)Nc3ccc(C#CC4(O)CCCCCC4)cc31)[C@H]2c1ccc(O)cc1 | 1.19 | -3.1 (inactive) | -0.555 (inactive) | -0.168 (inactive) | -0.219 (inactive) | 2.76 | 1.77 | 1.13 | 1.49 | 1.45 | 0.507 (inactive) | 2.47 | 0.839 (inactive) | 0.222 (inactive) | 1.34 (inactive) | 0.491 (inactive) | 0.148 | 1.33 (inactive) | 0.803 (inactive) | 1.17 |
| C=C(COC)C(=O)CC[C@@H](OC(=O)c1cccnc1)c1ccccc1OCCO | 0.125 | -3.79 (inactive) | 0.291 (inactive) | 19.7 (active) | 16.4 (active) | -0.126 | 0.0355 | 0.882 | 1.14 | 0.786 | 0.0001 (inactive) | -0.106 | 21.2 (active) | 2.88 (inactive) | 0.793 (inactive) | 0.65 (inactive) | -0.347 | -2.12 (inactive) | -0.369 (inactive) | -1.4 |
| C=C[C@@H](C)[C@@H](OC(=O)Nc1ccc(SC)cc1)c1ccc(OCCO)cc1 | 0.382 | -3.1 (inactive) | -0.882 (inactive) | 0.236 (inactive) | -0.162 (inactive) | 0.929 | -0.151 | 0.495 | 1.04 | 0.487 | -0.707 (inactive) | -0.156 | 29.1 (active) | 20.2 (active) | 4.42 (inactive) | 1.9 (inactive) | 0.241 | -1.21 (inactive) | -0.0499 (inactive) | -0.431 |
| Cc1cccc([C@H]2C[C@H]3C(Br)=C[C@@H]2C(=O)[C@]32CO2)c1 | -0.258 | -0.687 (inactive) | 0.185 (inactive) | 0.854 (inactive) | 2.63 (inactive) | -0.221 | -0.239 | 0.397 | -1.21 | -0.198 | -0.227 (inactive) | -0.147 | 0.969 (inactive) | 0.323 (inactive) | 0.463 (inactive) | 0.06 (inactive) | 0.209 | 0.7 (inactive) | -0.00866 (inactive) | -0.854 |
